Experimental data: PubChem BioAssay (Tox21)
Unmarked numbers belong to inactive results. Unless noted, calls follow the shape of the full dose curve. Results filed as inconclusive are left out.

Molecular target: Muscarinic acetylcholine receptor M1 (Homo sapiens) (UniProt P11229)
Assay: Cholinergic receptor muscarinic 1 (CHRM1) small molecule agonists, cell-based qHTS assay (AID 1963589); also: nearly all actives have a fitted effect of over 35% in size
Conditions: CHRM1-CHO cells, agonist mode, calcium flux fluorescence; series mostly up to 76.8 µM; activation: at the top concentration
Procedure, shortened: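 CHO cells stably expressing human CHRM1, seeded 18 h at 37 C/5% CO2, dye-loaded 1 h at 37 C, then given compound in agonist mode; intracellular calcium fluorescence read kinetically at 1 s intervals. Fifteen concentrations, three independent runs.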
% is scaled to controls: 0 for no effect and ±100 for the full control effect.

Sequence of Muscarinic acetylcholine receptor M1 (Homo sapiens) (P11229 whole entry, looked up): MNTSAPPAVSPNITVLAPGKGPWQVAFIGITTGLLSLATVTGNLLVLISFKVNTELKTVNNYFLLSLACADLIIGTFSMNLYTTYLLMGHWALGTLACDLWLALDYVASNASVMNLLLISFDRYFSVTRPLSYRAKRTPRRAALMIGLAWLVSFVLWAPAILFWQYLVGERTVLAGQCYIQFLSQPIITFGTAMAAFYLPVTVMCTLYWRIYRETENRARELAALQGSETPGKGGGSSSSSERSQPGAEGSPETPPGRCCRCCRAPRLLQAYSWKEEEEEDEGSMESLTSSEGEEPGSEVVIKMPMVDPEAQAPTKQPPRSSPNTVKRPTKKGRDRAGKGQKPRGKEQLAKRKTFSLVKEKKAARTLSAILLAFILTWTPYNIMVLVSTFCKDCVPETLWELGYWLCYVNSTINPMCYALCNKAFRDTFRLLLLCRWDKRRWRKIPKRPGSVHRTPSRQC

| SMILES | activation |
| --- | --- |
| C=CC(=O)O | 0.276% [at 35.3 µM] |
| OC[C@@H](O)C(O)[C@@H](O)CO (some centres not stated) | -0.0883% |
| Cc1ccco1 | 0.41% |
| CN(C)c1ccc(C(c2ccccc2)c2ccc(N(C)C)cc2)cc1 | -0.322% |
| CCCCOC(=O)C(C)Oc1ccc(Oc2ccc(C(F)(F)F)cn2)cc1 (configuration not stated) | 1.17% |

Tested on: not listed separately
Assay: cAMP Responsive Elements (CRE) small molecule agonists, cell-based qHTS assay (AID 1963590)
Conditions: CRE-bla HEK293T, beta-lactamase FRET ratio, 3 h; series mostly up to 92.4 µM; activation: at the top concentration
Procedure, shortened: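 CRE-bla HEK 293T cells in DMEM with 10% dialyzed FBS, NEAA, pyruvate and 25 mM HEPES were plated 18 h at 37 C/5% CO2, then exposed to compounds in DMSO for 3 h before LiveBLAzer B/G FRET substrate addition.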

| SMILES | activation |
| --- | --- |
| CC(=O)c1ccc(Cl)c(Cl)c1Cl | 0.0989% |
| CCCCCCCCOC(C)=O | 0.762% |
| O=C(Nc1ccc2c(O)c(N=Nc3ccc(N=Nc4ccc(S(=O)(=O)O)cc4)cc3)c(S(=O)(=O)O)cc2c1)c1ccccc1 | -0.565% |
| OCC(O)[C@@H](O)[C@H](O)[C@H](O)CO[C@H]1O[C@H](CO)[C@@H](O)[C@H](O)[C@H]1O (some centres not stated) | 0.735% |
| C[C@@H](CN1CC(=O)NC(=O)C1)N1CC(=O)NC(=O)C1 | 1.15% [at 42.5 µM] |
| CCOCCOCCOC(C)=O | 1.08% |
| CO[Si](C)(OC)c1ccccc1 | 0.334% |
| Cc1ccc(N(CC2=NCCN2)c2cccc(O)c2)cc1 | -0.149% [at 42.5 µM] |
| COC(=O)c1ccccc1Cl | 0.102% |
| CNS(=O)(=O)Cc1ccc2[nH]cc(CCN(C)C)c2c1 | 0.721% [at 42.5 µM] |
| CCCCCCCCCC#N | -1.39% |
| CCOC(=O)CCCCCCCCC(=O)OCC | -0.786% |
| COc1cccc(O)c1 | 0.685% |
| CC[C@H]1OC(=O)[C@H](C)[C@@H](O[C@H]2C[C@@](C)(OC)[C@@H](O)[C@H](C)O2)[C@H](C)[C@@H](O[C@@H]2O[C@H](C)C[C@H](N(C)C)[C@H]2O)[C@](C)(OC)C[C@@H](C)C(=O)[C@H](C)[C@@H](O)[C@]1(C)O | -0.642% |
| [O-][n+]1cccc(CO)c1 | -0.0552% [at 42.5 µM] |
| CC1OCCC1=O (configuration not stated) | -1.85% |
| CC(C)=CCC/C(C)=C/CC/C(C)=C/CO | 3.97% |
| COCCOCC(OC)OC | -1.52% [at 42.5 µM] |
| ClC(Cl)(Br)Br | 0.14% |
| CCC(=O)c1cccc(Cl)c1 | -0.704% |
| CC(C)(C)NC[C@H](O)COc1cccc2c1CCCC2=O | 0.0334% [at 42.5 µM] |
| CN(C)CCOC1=Cc2ccccc2Sc2ccc(Cl)cc21 | 3.69% [at 42.5 µM] |
| O=C1CCCc2c(O)cccc21 | -5.24% [at 42.5 µM] |
| C=CC(=O)O | -1.28% [at 42.5 µM] |
| OC[C@@H](O)C(O)[C@@H](O)CO (some centres not stated) | 0.341% |
| C[C@H](CCC(=O)O)[C@H]1CC[C@H]2[C@@H]3[C@H](O)C[C@@H]4C[C@H](O)CC[C@]4(C)[C@H]3C[C@H](O)[C@]12C | -0.544% [at 42.5 µM] |
| Cc1ccco1 | 0.0991% |
| CN(C)c1ccc(C(c2ccccc2)c2ccc(N(C)C)cc2)cc1 | -3.41% |
| CCCCOC(=O)C(C)Oc1ccc(Oc2ccc(C(F)(F)F)cn2)cc1 (configuration not stated) | 0.17% |

Tested on: not listed separately
Assay: cAMP Responsive Elements (CRE) small molecule antagonists, cell-based qHTS assay (AID 1963591; active = well fitted inhibition curve with a large enough effect in the signal ratio in the repeat runs, not every such curve was filed as active; the % refers to the signal ratio)
Conditions: CRE-bla HEK293T, beta-lactamase FRET ratio; series mostly up to 92.4 µM; activity change, negative = inhibition: at the top concentration
Procedure, shortened: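 CRE-bla HEK293T cells were plated 18 h at 37 °C/5% CO2, pinned with compound in DMSO, then stimulated with NKH477 at 0.25 uM final for 3 h. LiveBLAzer B/G FRET substrate was added and plates incubated 2 h at room temperature.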

| SMILES | activity change, negative = inhibition |
| --- | --- |
| CC(=O)c1ccc(Cl)c(Cl)c1Cl | 7.2% |
| CCCCCCCCOC(C)=O | -8.84% |
| CC(C)(C)C(=O)/C=C/c1ccc(Cl)cc1 | -19% |
| OCC(O)[C@@H](O)[C@H](O)[C@H](O)CO[C@H]1O[C@H](CO)[C@@H](O)[C@H](O)[C@H]1O (some centres not stated) | 1.51% |
| C[C@@H](CN1CC(=O)NC(=O)C1)N1CC(=O)NC(=O)C1 | 0.431% [at 42.4 µM] |
| CCCCCCCCCCC(=O)O | 4.66% |
| CCOc1nc2cccc(C(=O)O)c2n1Cc1ccc(-c2ccccc2-c2nn[nH]n2)cc1 | 17.8% [at 42.4 µM] |
| CCOCCOCCOC(C)=O | 4.68% |
| Cc1ccc(N(CC2=NCCN2)c2cccc(O)c2)cc1 | -7.86% [at 42.4 µM] |
| COC(=O)c1ccccc1Cl | -9.98% |
| CNS(=O)(=O)Cc1ccc2[nH]cc(CCN(C)C)c2c1 | 1.31% [at 42.4 µM] |
| CCCCCCCCCC#N | -5.63% |
| CCOC(=O)CCCCCCCCC(=O)OCC | 6.86% |
| COc1cccc(O)c1 | -7.25% |
| CC[C@H]1OC(=O)[C@H](C)[C@@H](O[C@H]2C[C@@](C)(OC)[C@@H](O)[C@H](C)O2)[C@H](C)[C@@H](O[C@@H]2O[C@H](C)C[C@H](N(C)C)[C@H]2O)[C@](C)(OC)C[C@@H](C)C(=O)[C@H](C)[C@@H](O)[C@]1(C)O | 1.49% |
| [O-][n+]1cccc(CO)c1 | -4.87% [at 42.4 µM] |

| SMILES | activity change, negative = inhibition |
| --- | --- |
| CC1OCCC1=O (configuration not stated) | 1.66% |
| O=[N+]([O-])c1cc(Cl)c(Cl)c(Cl)c1Cl | -1.76% |
| COCCOCC(OC)OC | 8.24% [at 42.4 µM] |
| ClC(Cl)(Br)Br | -8.28% |
| CCC(=O)c1cccc(Cl)c1 | -8.56% |
| CN(C)CCOC1=Cc2ccccc2Sc2ccc(Cl)cc21 | -0.609% [at 42.4 µM] |
| COc1cc2nc(Cl)nc(N)c2cc1OC | 0.1% [at 42.4 µM] |
| O=C1CCCc2c(O)cccc21 | -10.9% [at 42.4 µM] |
| C=CC(=O)O | 2.08% [at 42.4 µM] |
| Cc1c(C)c2c(c(C)c1O)CC[C@@](C)(CCC[C@H](C)CCC[C@H](C)CCCC(C)C)O2 | 0.634% |
| OC[C@@H](O)C(O)[C@@H](O)CO (some centres not stated) | 2.55% |
| C[C@H](CCC(=O)O)[C@H]1CC[C@H]2[C@@H]3[C@H](O)C[C@@H]4C[C@H](O)CC[C@]4(C)[C@H]3C[C@H](O)[C@]12C | 2.34% [at 42.4 µM] |
| Cc1ccco1 | -4.94% |
| CN(C)c1ccc(C(c2ccccc2)c2ccc(N(C)C)cc2)cc1 | -0.497% |
| CCCCOC(=O)C(C)Oc1ccc(Oc2ccc(C(F)(F)F)cn2)cc1 (configuration not stated) | 8.03% |

Molecular target: Beta-2 adrenergic receptor (Homo sapiens) (UniProt P07550)
Assay: Adrenergic beta2 receptor (ADRB2) small molecule antagonists, cell-based qHTS assay (AID 1963592); also: nearly all actives have a fitted effect of over 50% in size
Conditions: CHO-ADRB2 cells, isoproterenol-stimulated cAMP HTRF ratio, 0.5 h; series mostly up to 92.4 µM; activity change, negative = inhibition: at the top concentration
Procedure, shortened: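 Cells (CHO, stable ADRB2 overexpression) incubated 18-20hr at 37C; compounds added from DMSO; agonist mix (1nM isoproterenol, 100uM IBMX, 25uM Ro-20-1724) added; 0.5hr RT; d2-cAMP and anti-cAMP-cryptate added; 1hr RT; 665/615 nm read.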

Sequence of Beta-2 adrenergic receptor (Homo sapiens) (P07550 whole entry, looked up): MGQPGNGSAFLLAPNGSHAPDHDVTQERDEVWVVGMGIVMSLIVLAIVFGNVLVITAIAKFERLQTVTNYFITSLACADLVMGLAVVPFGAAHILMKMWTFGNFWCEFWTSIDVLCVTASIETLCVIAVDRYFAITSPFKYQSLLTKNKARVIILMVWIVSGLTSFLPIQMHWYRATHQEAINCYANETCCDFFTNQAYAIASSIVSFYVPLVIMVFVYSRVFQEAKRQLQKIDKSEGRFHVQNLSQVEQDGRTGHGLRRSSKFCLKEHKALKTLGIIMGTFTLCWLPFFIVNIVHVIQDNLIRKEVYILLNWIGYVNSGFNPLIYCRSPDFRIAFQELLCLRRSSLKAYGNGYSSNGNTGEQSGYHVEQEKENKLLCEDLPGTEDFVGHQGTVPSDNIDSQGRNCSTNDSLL

| SMILES | activity change, negative = inhibition |
| --- | --- |
| CC(=O)c1ccc(Cl)c(Cl)c1Cl | -7.14% |
| O=C(O)CCC(=O)c1ccc(-c2ccccc2)cc1 | -0.0126% [at 42.5 µM] |
| CCCCCCCCOC(C)=O | -0.599% |
| O=C(Nc1ccc2c(O)c(N=Nc3ccc(N=Nc4ccc(S(=O)(=O)O)cc4)cc3)c(S(=O)(=O)O)cc2c1)c1ccccc1 | 0.56% |
| CC(C)(C)C(=O)/C=C/c1ccc(Cl)cc1 | 0.972% |
| OCC(O)[C@@H](O)[C@H](O)[C@H](O)CO[C@H]1O[C@H](CO)[C@@H](O)[C@H](O)[C@H]1O (some centres not stated) | -4.38% |
| C[C@@H](CN1CC(=O)NC(=O)C1)N1CC(=O)NC(=O)C1 | 1.05% [at 42.5 µM] |
| Cc1ccsc1C(=CCCN1CCC[C@@H](C(=O)O)C1)c1sccc1C | -21.6% [at 42.5 µM] |
| CCOc1nc2cccc(C(=O)O)c2n1Cc1ccc(-c2ccccc2-c2nn[nH]n2)cc1 | -1.88% [at 42.5 µM] |
| CCCc1nc2c(C)cc(-c3nc4ccccc4n3C)cc2n1Cc1ccc(-c2ccccc2C(=O)O)cc1 | 11.5% [at 42.5 µM] |
| CCOCCOCCOC(C)=O | -3.76% |
| CO[Si](C)(OC)c1ccccc1 | -8.24% |
| Cc1ccc(N(CC2=NCCN2)c2cccc(O)c2)cc1 | 5.91% [at 42.5 µM] |
| CNS(=O)(=O)Cc1ccc2[nH]cc(CCN(C)C)c2c1 | 5.01% [at 42.5 µM] |
| CCOC(=O)CCCCCCCCC(=O)OCC | 2.91% |
| COc1cccc(O)c1 | -0.3% |

| SMILES | activity change, negative = inhibition |
| --- | --- |
| CC[C@H]1OC(=O)[C@H](C)[C@@H](O[C@H]2C[C@@](C)(OC)[C@@H](O)[C@H](C)O2)[C@H](C)[C@@H](O[C@@H]2O[C@H](C)C[C@H](N(C)C)[C@H]2O)[C@](C)(OC)C[C@@H](C)C(=O)[C@H](C)[C@@H](O)[C@]1(C)O | -0.151% |
| CC1OCCC1=O (configuration not stated) | -0.918% |
| CC(C)=CCC/C(C)=C/CC/C(C)=C/CO | 2.24% |
| O=[N+]([O-])c1cc(Cl)c(Cl)c(Cl)c1Cl | -0.89% |
| COCCOCC(OC)OC | 4.21% [at 42.5 µM] |
| ClC(Cl)(Br)Br | 1.48% |
| CCC(=O)c1cccc(Cl)c1 | -0.73% |
| CN(C)CCOC1=Cc2ccccc2Sc2ccc(Cl)cc21 | 1.69% [at 42.5 µM] |
| COc1cc2nc(Cl)nc(N)c2cc1OC | 1.52% [at 42.5 µM] |
| O=C1CCCc2c(O)cccc21 | 7.79% [at 42.5 µM] |
| C=CC(=O)O | 1.18% [at 42.5 µM] |
| Cc1c(C)c2c(c(C)c1O)CC[C@@](C)(CCC[C@H](C)CCC[C@H](C)CCCC(C)C)O2 | 0.654% |
| OC[C@@H](O)C(O)[C@@H](O)CO (some centres not stated) | -6.87% |
| C[C@H](CCC(=O)O)[C@H]1CC[C@H]2[C@@H]3[C@H](O)C[C@@H]4C[C@H](O)CC[C@]4(C)[C@H]3C[C@H](O)[C@]12C | 13.2% [at 42.5 µM] |
| Cc1ccco1 | 7.78% |
| CCCCOC(=O)C(C)Oc1ccc(Oc2ccc(C(F)(F)F)cn2)cc1 (configuration not stated) | 8.02% |
